Assay results from the supplement of paper PMC12636033.
± gives the standard deviation of the averaged measurements. Whole data set: some 33,000 sequences, median “E-score (rank enrichment, -0.5 to 0.5)” near -0.0075, cut for the highest 2% near 0.23. The list comes from a sample in which the highest values are over-represented; it also holds similar and randomly drawn sequences.

System: WT Max(13-93) synthetic (M65Nle)
Assay: PBM 8-mer E-score (E-score (rank enrichment, -0.5 to 0.5)); higher = stronger preferential binding
Procedure: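 Protein binding microarray (universal PBM chip covering all 10-mers in fixed probe flanks) with chemically synthesized human Max(13-93) bHLH-LZ analogs (not full-length Max) bearing noncanonical residues (hArg, Tha, Aib, Nle at 65) and aromatic Cys staples. Read-out per 8-mer (and its reverse complement): E-score (rank-based enrichment, -0.5 to 0.5) and Z-score of median probe intensity.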

Sequence	PBM 8-mer E-score
CGCACCCA	0.0267 ± 0.1
AACATAAC	0.247 ± 0.07
AAGGCGAT	0.0502 ± 0.11
AATACATA	0.211 ± 0.11
CATACATA	0.17 ± 0.086
ACCGCTAG	-0.0126 ± 0.12
GGACTGCC	-0.0905 ± 0.19
CGTGCTAC	0.2 ± 0.061
CATACACA	0.228 ± 0.099
TCGCTGAA	-0.0377 ± 0.086
CTTGGGAC	-0.183 ± 0.081
AGGGGAAT	0.0772 ± 0.04
AAAATTCG	0.181 ± 0.015
GCCACTGA	-0.158 ± 0.074
CTGCACGC	0.167 ± 0.037
AAGTTAAG	-0.0928 ± 0.093
ATCAATTC	0.0046 ± 0.15
AGATACAG	0.134 ± 0.061
AAAAGTAC	0.155 ± 0.029
CGATAACG	-0.0133 ± 0.18
ACGTTTTG	0.101 ± 0.09
CAGGCGAC	-0.124 ± 0.082
ATCCATCG	-0.21 ± 0.014

Sequence	PBM 8-mer E-score
CTTGTAGA	-0.146 ± 0.15
AAAGAGAT	-0.0586 ± 0.1
CAAACCTA	0.0613 ± 0.11
ATCATAAT	0.269 ± 0.033
CGCTCCAG	-0.224 ± 0.12
AATTATCC	0.0573 ± 0.0067
ATATGACC	-0.0408 ± 0.015
TGAGATAA	0.116 ± 0.07
AATAAAAC	0.296 ± 0.056
TGACGCCA	-0.0607 ± 0.033
ACCATGTC	0.0659 ± 0.016
AAATCGAT	-0.116 ± 0.11
GATGAATC	-0.0452 ± 0.013
CGCTGCAG	-0.19 ± 0.18
AAGCATGA	0.152 ± 0.064
GTAAAATA	0.0829 ± 0.0054
GATGTGGC	-0.117 ± 0.057
CCCATGGG	-0.0583 ± 0.12
GTGTGCTA	0.0416 ± 0.009
AACACGCA	0.134 ± 0.0072
CCAAACAG	-0.0488 ± 0.037
AACATAAG	0.097 ± 0.013
ACCGCGTG	0.365 ± 0.056

Sequence	PBM 8-mer E-score
AGGAAAAT	0.102 ± 0.051
CCGACGGA	-0.238 ± 0.0081
CAATATTA	0.157 ± 0.12
AAATAACA	0.198 ± 0.039
GGCATGTA	0.135 ± 0.023
GCAAACAC	0.156 ± 0.07
CTATAATA	0.125 ± 0.03
ATGATAAC	0.206 ± 0.023
ATATAACA	0.237 ± 0.052
TAATATTA	0.37 ± 0.026
CACGTGAG	0.404 ± 0.019
CCACATGC	0.327 ± 0.06
ACGTGGCT	0.286 ± 0.018
AAACTACA	0.219 ± 0.021
ATAAATTA	0.324 ± 0.038
AAAGCGGT	0.0199 ± 0.011
ATGCATCA	0.254 ± 0.0073
CATTATTA	0.262 ± 0.0081
GACGCGGC	-0.164 ± 0.043
ATGGTAAG	0.12 ± 0.15
AGTGTTCC	-0.151 ± 0.007
TGTTAACA	0.317 ± 0.13
AAATGTAA	0.0766 ± 0.017

Sequence	PBM 8-mer E-score
ATCCTTTC	0.0595 ± 0.17
AACGCGGA	-0.0101 ± 0.013
AACCATGT	0.2698 ± 0.00089
AACGAGAT	-0.133 ± 0.092
ATTGCGTA	0.188 ± 0.035
CACACGAC	0.13 ± 0.11
CAAAATAA	0.239 ± 0.012
AAAAGGGG	0.0924 ± 0.053
ATTGTCTA	0.26 ± 0.005
TGTCTAAA	0.127 ± 0.015
ACAATGCC	0.0109 ± 0.11
AATCATGT	0.235 ± 0.066
AGGAGCAA	-0.034 ± 0.032
AATACCAT	0.239 ± 0.0086
ATGATAAG	0.17 ± 0.054
ATGAATGG	0.311 ± 0.023
CGTTCAGC	-0.266 ± 0.082
CGATTATC	-0.178 ± 0.066
ATTAACAA	0.289 ± 0.057
CTTTTTCA	0.144 ± 0.055
CTGATCCA	0.0725 ± 0.042
AACGCTCG	-0.131 ± 0.017
AAGTGGAG	0.0727 ± 0.049

Sequence	PBM 8-mer E-score
ATGCACAA	0.14 ± 0.051
ATGCTTAA	0.189 ± 0.046
TATGGTAA	0.104 ± 0.1
AATACAAT	0.0116 ± 0.074
ATAGCGGC	-0.135 ± 0.21
TAACTATA	0.259 ± 0.13
ATCAAGCA	0.113 ± 0.0099
CGATCGAG	-0.26 ± 0.069
AACAGTTG	-0.0604 ± 0.064
GGTGTGTA	0.0087 ± 0.0056
CGCTTCCC	-0.0261 ± 0.049
CGGGGTCC	-0.276 ± 0.066
ATGCACAC	0.239 ± 0.079
CCATGGTC	0.0328 ± 0.1
CTTTCCGC	-0.00053 ± 0.0035
CGGTGACA	-0.162 ± 0.13
GAAGCCCA	-0.0819 ± 0.0058
AAAGATAA	0.234 ± 0.029
ATACTATA	0.22 ± 0.019
